From PubChem BioAssay
hcGAS inh: human cGAS inhibition. Q8N884. recombinant h-cGAS, ATP depletion, Kinase-Glo luminescence. inhibition, % at 12.5 µM. actives 0.081% (n = 290,000). AID 1259398
Target sequence (Q8N884 whole entry, looked up): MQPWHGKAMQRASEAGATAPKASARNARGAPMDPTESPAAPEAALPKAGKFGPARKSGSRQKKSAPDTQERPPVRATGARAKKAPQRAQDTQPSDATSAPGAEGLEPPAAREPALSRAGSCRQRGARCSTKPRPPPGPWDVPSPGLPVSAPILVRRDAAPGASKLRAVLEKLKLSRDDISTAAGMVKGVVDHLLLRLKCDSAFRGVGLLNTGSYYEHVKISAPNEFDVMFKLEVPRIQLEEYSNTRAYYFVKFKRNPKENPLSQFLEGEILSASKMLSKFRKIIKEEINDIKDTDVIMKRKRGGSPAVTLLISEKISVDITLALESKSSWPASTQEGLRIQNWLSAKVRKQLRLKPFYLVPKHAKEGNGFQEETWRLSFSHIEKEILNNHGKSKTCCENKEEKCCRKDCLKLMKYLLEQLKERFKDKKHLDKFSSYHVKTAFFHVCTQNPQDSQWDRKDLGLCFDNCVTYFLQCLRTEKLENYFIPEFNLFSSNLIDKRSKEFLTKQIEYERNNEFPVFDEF
mcGAS inh: blocks mouse cGAS activity; inhibition, % at 12.5 µM; Q8C6L5; actives 0.15% (n = 160,000); recombinant cGAS, Kinase-Glo ATP depletion luminescence
NPYLR7 ag: activates Aedes aegypti NPYLR7 receptor; HEK293T NPYLR7/Galpha15, GCaMP6s calcium fluorescence; activation, % at 10 µM; actives 0.15% (n = 270,000); in the data active means activation above about 40%
A number is an active result; i = inactive; nt = no result shown. Hits are enriched below; roughly 0.24% of the tested compounds scored in any of these assays. Unless noted, no stated cut-off is given here; in the data, active means inhibition above about 40%; inactive means the rest.

SMILES	hcGAS inh	mcGAS inh	NPYLR7 ag
O=C1NC(=S)S/C1=C\c1ccc(-c2ccccc2C(=O)O)o1	65.6	82.7	i
COCCn1c(C(=O)NCc2ccco2)cc2c(=O)n(C)c(=O)n(C)c21	i	i	i
CCOc1ccc(NC(=O)CN2Cc3ccccc3CC2C(N)=O)cc1 (stereo not given)	i	i	i
O=S(=O)(O)c1cc(N=C=S)ccc1/C=C/c1ccc(N=C=S)cc1S(=O)(=O)O	85.8	nt	i
CN(CCc1ccccn1)C(=O)CCC1CCCN(C(=O)C2=CC(=O)CC(C)(C)O2)C1 (stereo not given)	i	nt	i
CN(C)CCNC(=O)c1coc(CN(Cc2ccoc2)Cc2cccc(C(F)(F)F)c2)n1	i	i	nt
O=c1c(N=Nc2ccccc2Cl)c(-c2ccccc2)[nH]n1-c1nc(-c2ccccc2)cs1	i	i	i
Cc1ccc(-c2ccc(=O)n(CCNC(=O)C(C)Oc3ccccc3F)n2)cc1 (stereo not given)	i	i	i
CNc1cnc(-c2cccc3ncccc23)cn1	i	nt	i
CCn1c(=O)c2c(nc(/C=C/c3ccc(OC)c(OC)c3)n2C)n(CC)c1=O	i	i	84.5
CCN1C(=O)/C(=C\c2ccc(-c3ccccc3C(=O)O)o2)N(CC)C1=S	i	i	i
Cc1cc(C)nc(SCc2cc(=O)c(OC(=O)Cc3cccs3)co2)n1	i	i	i
CCOc1cc(/C=C2/NC(=S)NC2=O)cc(Br)c1O	i	i	52
CC1(C)O[C@@H]2C[C@@](OCc3ccccc3F)(C(=O)NCCN3CCCC3)CC(OCc3ccc(C(F)(F)F)cc3)[C@@H]2O1 (stereo not given in full)	i	i	i
COc1cc(C(=O)NC(Cc2ncc[nH]2)c2ccccc2)ccc1C (stereo not given)	i	nt	i
CCOc1cc(Br)cc(/C=C2/NC(=S)NC2=O)c1O	i	i	i
Cc1c2c(nc3cc4c(cc13)OCO4)CCc1ccccc1-2	47	nt	i
CC1C(=O)N(c2cccc(F)c2)CCN1C(=O)C1CCCC1 (stereo not given)	i	i	i
CCC1CN(C(=O)c2cc(C(C)C)on2)CCC(=O)N1Cc1ccccc1 (stereo not given)	i	nt	62.4
O=C(c1cccs1)c1cccs1	i	nt	i
COc1ccccc1-n1cc(CN2CCC(CO)(CCOc3ccccc3)CC2)cn1	i	nt	nt
O=C(NC(C(=O)N/N=C\c1cc(Br)cs1)c1n[nH]c(=O)c2ccccc12)c1ccccc1 (stereo not given)	i	i	i
CN(C)CCCN(C(=O)c1ccc(Cl)s1)c1nc2cc3c(cc2s1)OCCO3	i	i	i
CCC(CO)[n+]1c(C)cc(C=C2Sc3ccccc3N2Cc2ccccc2)cc1C (stereo not given)	i	nt	150.5
CC1(C(=O)N2CCN(c3ccc(C(N)=O)cc3)CC2)CC1(Cl)Cl (stereo not given)	i	i	i
Cc1ccnc(SCc2cc(=O)c(OC(=O)COc3ccc(F)cc3)co2)n1	i	i	i
